{"source": "ChEMBL document CHEMBL4513216", "about": "“Probing the Open Global Health Chemical Diversity Library for Multistage-Active Starting Points for Next-Generation Antimalarials” (ACS Infect Dis, 2020)", "note": "The whole screen tested about 65,000 compounds, of which about 2,100 (3.2%) showed an effect of 50% or more. The median lay at about -52%. Shown is part of a subset that was picked to be rich in strong results."}
{"test_system": "Plasmodium falciparum", "test": "Screen against P. falciparum Asexual Blood Stage (ABS), at 5uM", "format": "functional, Dd2", "details": "tested at 5 uM", "units": {"INHIBITION": "%"}}
{"smiles": "COc1nc2ccn(CCNc3cc(C)ccn3)c(=O)c2cc1C#N", "INHIBITION": 51.7}
{"smiles": "Cc1nc2ccc(C(=O)N3C[C@@H](O)[C@H](N4CCOCC4)C3)cc2[nH]1", "INHIBITION": -0.956}
{"smiles": "CC(Cc1ccco1)NC(=O)Nc1ccc(N(C)C)nc1", "note": "(configuration not stated)", "INHIBITION": -297}
{"smiles": "CC(=O)N1CCN(c2nc3c(cnn3C(C)(C)C)c(=O)[nH]2)CC1", "INHIBITION": -76.5}
{"smiles": "NC(C(=O)N1CCSc2ccccc2C1)c1ccccc1", "note": "(configuration not stated)", "INHIBITION": 60.9}
{"smiles": "OC1(CN2CCC(Oc3cccnc3)CC2)CNCCOC1", "note": "(configuration not stated)", "INHIBITION": -73.6}
{"smiles": "Cn1nc2c(cc1=O)CN(CCOc1ccccc1C#N)CC2", "INHIBITION": 0.73}
{"smiles": "CCOCC1CN(C2CCCC2)Cc2cnn(CC3CCOCC3)c21", "note": "(configuration not stated)", "INHIBITION": -1.53}
{"smiles": "COc1ccc(S(=O)(=O)N2CCC[C@@H]3CN(C(=O)C4CC4)C[C@@H]32)cc1", "INHIBITION": -95.9}
{"smiles": "CN(C(=O)Nc1ccncc1)C1CCN(c2ccccc2)C1=O", "note": "(configuration not stated)", "INHIBITION": 51}
{"smiles": "COc1ccc2[nH]cc(-c3ccnc(NC4CCCC4)n3)c2c1", "INHIBITION": 58.8}
{"smiles": "c1ccc(Cc2nc(CNC3CCC4(CCNCC4)CC3)no2)cc1", "INHIBITION": 39.2}
{"smiles": "CS(=O)(=O)Nc1ccn(Cc2ccc(Cl)cc2)n1", "INHIBITION": -58.2}
{"smiles": "CN(C)c1ncc(I)c(C2CCCCN2S(C)(=O)=O)n1", "note": "(configuration not stated)", "INHIBITION": -17.7}
{"smiles": "Cc1nc(CN2CCCC(CCc3ccccc3F)C2)c[nH]1", "note": "(configuration not stated)", "INHIBITION": 36.5}
{"smiles": "Clc1cccc(-n2cnnn2)c1N1CCCCC1", "INHIBITION": -48.1}
{"smiles": "O=C(NCCn1ccnc1)c1ccn(-c2cccc(F)c2)n1", "INHIBITION": -1.32}
{"smiles": "Cc1ccc(N2CCCC(NCc3nnc(-c4ccco4)o3)C2)nn1", "note": "(configuration not stated)", "INHIBITION": 50.3}
{"smiles": "Cc1ncc2c(n1)CN(CC(=O)Nc1ccc(Cl)cn1)CC2", "INHIBITION": 6.47}
{"smiles": "Cc1ccc(C2CN(c3nnc(C(F)F)s3)CCO2)c(C)c1", "note": "(configuration not stated)", "INHIBITION": -42.4}
{"smiles": "COc1cc(F)ccc1-c1cc(CO)ccn1", "INHIBITION": -92}
{"smiles": "CC(C)=CCN1CCN(Cc2cc(C)c(O)c(C)c2)CC1CCO", "note": "(configuration not stated)", "INHIBITION": -36}
{"smiles": "CC(C)c1cccc(NC(=O)Cn2c(=O)n(C)c(=O)c3sccc32)c1", "INHIBITION": -34.2}
{"smiles": "O=C(NCCCNc1ccc(C(F)(F)F)cn1)c1ccc(F)cc1Br", "INHIBITION": -29.4}
{"smiles": "CCN1CCCC(NC(=O)c2ccc(C)[nH]c2=O)C1", "note": "(configuration not stated)", "INHIBITION": -166}
{"smiles": "CC1(C(=O)NCc2cccnc2Oc2ccc(F)cc2F)CCCNC1", "note": "(configuration not stated)", "INHIBITION": 21.1}
{"smiles": "COCc1nc(C(=O)N2CCCC2Cn2cc(C)cn2)cs1", "note": "(configuration not stated)", "INHIBITION": -179}
{"smiles": "CN1CCC(c2cccc(Cc3ccc(F)cc3)n2)CC1", "INHIBITION": 0.302}
{"smiles": "CC(C)(C)OC(=O)N1CCCc2ccc(NCc3ccon3)cc21", "INHIBITION": -31.3}
{"smiles": "O=C(C(CNCc1cccs1)c1ccccc1)N1CCOCC1", "note": "(configuration not stated)", "INHIBITION": 7.93}
{"smiles": "CC(C)(CNC(=O)CCCOc1cccc(F)c1)C(N)=O", "INHIBITION": 44.9}
{"smiles": "CC1(C)CC(N(Cc2ccncc2)Cc2cccnc2)CC(C)(C)N1", "INHIBITION": 25.7}
{"smiles": "CN(Cc1ccco1)[C@@H]1CN(Cc2nccn2C)[C@@H]2CCCO[C@H]12", "INHIBITION": -23.8}
{"smiles": "OCc1cc2ccccc2nc1N1CCCCC1", "INHIBITION": -56.3}
{"smiles": "Cc1cc(C(C)C(=O)N2CCCN(Cc3cscn3)CC2)c(C)o1", "note": "(configuration not stated)", "INHIBITION": -136}
{"smiles": "Cc1cc(-c2cccc3c2CCNC3)cnc1-n1cnnc1", "INHIBITION": -24.9}
{"smiles": "CN(C)c1ccnc(N2CCC(NCCOc3ccccc3)CC2)n1", "INHIBITION": 61.5}
{"smiles": "Cc1cnn(CCNCCCOc2ccccc2)c1", "INHIBITION": -13.6}
{"smiles": "CCNC(c1cccnc1)c1ccc(F)c(C)c1", "note": "(configuration not stated)", "INHIBITION": 25.4}
{"smiles": "CC(=O)N1CCCN(Cc2ccon2)c2ccccc21", "INHIBITION": -22.6}
{"smiles": "COc1c(CNC2CCCOc3ccc(F)cc32)c(C)nn1C", "note": "(configuration not stated)", "INHIBITION": 29}
{"smiles": "O=C(Cc1ccsc1)N1CCC(c2noc(-c3cccnc3)n2)CC1", "INHIBITION": -53.4}
{"smiles": "Cc1n[nH]cc1CNCc1ccnc(OCC(F)(F)F)c1", "INHIBITION": -64.7}
{"smiles": "COc1cc(CNC2CCN(c3ccccc3)C2)cc(OC)c1OC", "note": "(configuration not stated)", "INHIBITION": 64.6}
{"smiles": "O=C(COc1ccc2c(c1)CCC2)NS(=O)(=O)c1cccnc1", "INHIBITION": 51.8}
{"smiles": "NC(=O)C1(c2cnccn2)CCCN1Cc1ccncc1", "note": "(configuration not stated)", "INHIBITION": -58.5}
{"smiles": "Cc1cc(C(N)=O)nc(C2(C)CCCN2Cc2cnn(C)c2C)n1", "note": "(configuration not stated)", "INHIBITION": -80.5}
{"smiles": "Cc1nccn1CCC1CCCCN1Cc1cccc(CCN)c1", "note": "(configuration not stated)", "INHIBITION": 59.8}
{"smiles": "Cc1ccc(CNC2CCN(CCc3ccncc3)CC2)s1", "INHIBITION": -1.43}
{"smiles": "NC(=O)c1ccc(CN2C(=O)C3(CCNCC3)Nc3ccccc32)cc1", "INHIBITION": -3.53}
{"smiles": "CCN(CC)C1CCN(C(=O)c2cc3cc(C)cc(C)c3nc2C)CC1", "INHIBITION": 56.8}
{"smiles": "CN1CCN(C2CCN(Cc3nnc(C(C)(C)C)o3)CC2)C1=O", "INHIBITION": -117}
